In the library only some 5.7% were active in any assay of this set; here they are far more common.
Myeloid diff MLP: promotes myeloid progenitor differentiation; ER-HoxA9 myeloid progenitors, lysozyme-GFP differentiation, flow cytometry; calls only at 10 µM; 360,000 tested, 1% active; AID 624256;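 active = normalized GFP-positive differentiation at or above the plate's own cutoff, the solvent-only control mean plus 3 SD; inconclusive = no clear call, values can overlap the other calls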;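 note: cells exposed to compound for four days before flow analysis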
rCAG RNA binder: molecules binding r(CAG) RNA repeats. r(CAG) RNA repeat, TO-PRO-1 dye displacement fluorescence. inhibition, % at 3 µM. 370,000 tested, 1.3% active. AID 651821;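 active = inhibition above the plate cutoff, the mean of all test compounds on that plate plus 3 SD, cut at about 35% in these data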;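 note: 0% = DMSO alone and 100% = 100 µM mitoxantrone as full dye displacement; higher means more dye released from RNA so lower well fluorescence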
MPTP inh: inhibitors of mitochondrial permeability transition pore; inhibition, % at 10 µM; isolated mouse mitochondria, Ca2+ swelling absorbance, 30 min; 360,000 tested, 1.4% active;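 active = inhibition of 50% or more, scaled per plate between neutral and stimulator controls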;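 note: 0% = DMSO wells given calcium and 100% = 1 mM EGTA wells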
GRIN3A LBD mod: modulators (binders) of human NR3A ligand-binding domain; Tm shift relative to glycine control, % at 25 µM; NR3A LBD differential scanning fluorimetry, Tm shift; 0% = protein alone, 100% = glycine-bound protein; 340,000 tested, 2.5% active;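 active = melting temperature shift of at least 10% of the positive control shift, at one fixed dose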
FAS TE block: inhibitors of human fatty acid synthase thioesterase domain. P49327. AID 602261. recombinant FAS-TE, OMFH fluorogenic substrate, fluorescence endpoint. 360,000 tested, 0.67% active. inhibition, % at 15 µM;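 active = compounds whose normalised, plate-corrected inhibition of enzyme fluorescence in the single-dose primary screen is 50% or more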;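 note: 0% = DMSO with enzyme and 100% = substrate without enzyme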
Numbers without * were called inactive; i = inactive; ? = inconclusive; · = not tested or not shown; + = active, no number.

SMILES | Myeloid diff MLP | rCAG RNA binder | MPTP inh | GRIN3A LBD mod | FAS TE block
CC(Oc1ccc(Cl)cc1Cl)C(=O)Nc1cccnc1 (stereo not given) | i | 0.1 | 0.8 | -0.7 | -2.5
CCNc1nc(NCC)n2c(SC(C(=O)Nc3cc(Cl)cc(Cl)c3)c3ccccc3)nnc2n1 (stereo not given) | i | 2.3 | 4.9 | 11.1* | 12.5
CCCCCCC(=O)O | i | 1.5 | -1.1 | -0.5 | -9.0
Cc1ccccc1N/C(=N/S(=O)(=O)c1ccccc1)c1ccc(F)cc1 | + | 2.7 | -0.5 | 0.1 | -3.5
COCC(=O)OCC(=O)N1N=C(c2ccc(Cl)cc2)CC1c1ccco1 (stereo not given) | i | -4.2 | 0.6 | 0.1 | 1.5
COc1cc(NC(=O)c2ccc(OC)c([N+](=O)[O-])c2)ccc1NC(=O)c1ccco1 | i | 13.6 | 1.0 | 17.0* | 0.5
CN1CCc2c(sc(NC(=O)c3ccc(S(=O)(=O)N4CCCCCC4)cc3)c2C(N)=O)C1 | + | · | 1.2 | -5.7 | -23.3
CCOC(=O)c1nc(Nc2ccc(C(=O)O)cc2)c2ccccc2n1 | i | 1.5 | 0.7 | 13.6* | -7.7
O=[N+]([O-])c1ccc(Nc2ccccc2)nc1 | i | 9.8 | 4.0 | 11.6* | 4.6
OCc1nc2nc(Cl)c(Cl)nc2[nH]1 | i | -5.4 | -2.1 | 1.1 | -5.8
Cc1ccc(S(=O)(=O)N2CCCCC2)cc1NC(=O)CSc1ncnc2ccccc12 | i | 4.2 | 4.7 | -7.7 | 12.7
Cc1c(N2C(=O)/C(=C3/C(=O)N(C)c4ccccc43)SC2=S)c(=O)n(-c2ccccc2)n1C | i | 1.1 | 1.9 | -3.5 | -9.6
CC(=O)NS(=O)(=O)c1ccc(NC(=O)c2cc(-c3cccs3)nc3ccccc23)cc1 | i | 14.5 | -0.7 | -1.9 | -8.0
COC(=O)c1cc2ccsc2n1Cc1ccccc1F | i | -2.3 | 1.4 | 17.4* | 23.1
CCN(CC)S(=O)(=O)c1cccc(C(=O)N/N=C/c2cc(OC)c(O)c(OC)c2)c1 | i | 0.2 | -1.1 | 2.9 | -15.1
COC(=O)C[C@H]1CC[C@@H]2[C@@H](COc3ccc(NC(=O)Nc4cccc(C)c4)cc3C(=O)N2C)O1 | · | 6.8 | · | · | ·
COc1ccc(C=NNc2nc3ccccc3s2)cc1 | i | 10.4 | 1.5 | 33.1* | 4.1
CC(=O)Nc1nc2ccc(S(=O)(=O)N3CCCCC3)cc2s1 | i | 4.3 | -0.3 | -0.8 | -3.8
O=C(N/N=C/c1ccc(O)cc1O)c1ccc(CN2C(=O)c3cccc4cccc2c34)cc1 | ? | 24.7 | 0.0 | 19.8* | 12.0
O=[N+]([O-])c1cc2c(ccc3occc32)o1 | · | 8.8 | · | · | ·
Cc1cccc(NC(=O)CSc2nnc(-c3cccnc3)n2Cc2ccco2)c1C | · | 5.9 | · | · | ·
CN(C)C(=S)NC(=S)Nc1ccc2ccccc2c1 | · | 12.4 | 4.6 | 20.9* | 14.0
Clc1cccc(CSc2nnc(-c3c[nH]c4ccccc34)o2)c1 | i | 12.0 | -3.2 | 15.7* | 22.4
CC(=O)c1c(C)n(C)c2ccc(OC(=O)c3ccco3)cc12 | + | 1.4 | -1.9 | -0.8 | -8.0
COCCn1c(=NC(=O)C2COc3ccccc3O2)sc2cc(S(N)(=O)=O)ccc21 (stereo not given) | i | 7.1 | 1.8 | 17.1* | -1.3
SMILES | Myeloid diff MLP | rCAG RNA binder | MPTP inh | GRIN3A LBD mod | FAS TE block
CN(C)c1ccc(C2SCCN2C(=O)c2ccc([N+](=O)[O-])cc2)cc1 (stereo not given) | i | 2.5 | -0.7 | -2.2 | 8.0
CCn1c2c(n(C(C)=O)c1=O)C[C@@H](c1ccccc1)[C@@H](C)[C@@H](C(=O)N1CCCC1)C2 | · | -0.3 | · | · | ·
CCOC(=O)C1=C(Cc2ccc(F)cc2)C(=O)c2ccccc2C1=O | + | 10.5 | 14.0 | -8.3 | 35.4
COc1cc2oc3cc(C)oc(=O)c3c2cc1OC | i | 1.7 | 0.1 | 16.4* | -3.4
COc1ccc(-c2ncn(CCc3ccccc3OC)c2CC(C)C)cc1 | · | 0.2 | · | · | ·
CCNc1nc(C)c(CN(C(C)=O)c2ccccc2)nc1C#N | i | -3.6 | 1.9 | 2.2 | -3.6
Brc1ccc(/C=C/C=N/Nc2nc3ccccc3s2)cc1 | i | 6.7 | 4.7 | 39.8* | 4.7
COc1cc(NC(=O)c2ccccc2)c(C)cc1NC(=O)CSc1nnc(-c2cnccn2)n1-c1ccc(C)cc1 | · | 11.0 | · | · | ·
O=C(/C=C/c1ccccc1[N+](=O)[O-])N1CCN(c2ccc(F)cc2)CC1 | i | -8.0 | 1.3 | -1.6 | 25.3
Cc1nn(C(=O)c2nn(C)cc2[N+](=O)[O-])c(C)c1Br | i | -1.5 | -0.2 | 0.2 | -3.5
CCNC(=O)C1(C)CCCN(Cc2cccc3ccccc23)C1 (stereo not given) | i | -2.3 | -1.3 | · | 0.6
COC(=O)Cc1nnn2c1[C@@H](C)[C@@H](c1ccccc1Br)OC[C@H](C)C2 | · | 2.5 | · | · | ·
Cc1ccc2ncc(S(=O)(=O)c3ccccc3)c(N3CCCCC3C)c2c1 (stereo not given) | + | 4.1 | -0.5 | -0.5 | 33.1
C(=N\Nc1nc(Nc2ccccc2)nc(Nc2ccccc2)n1)/c1ccncc1 | i | 1.9 | 0.7 | 1.4 | -2.1
COc1ccc(C=CC(=O)c2cc(O)ccc2O)cc1 | i | 11.1 | 3.8 | 31.7* | -1.0
CCCSC1=C(C#N)C(c2cccs2)C(C(=O)Nc2ccccc2)=C(C)N1 (stereo not given) | i | 8.4 | -2.1 | -4.5 | 25.3
O=C(N/N=C/c1ccco1)c1cccc(N2Cc3ccccc3C2)c1 | i | 36.7* | -0.2 | -3.9 | 1.6
O=C(CN1CCCc2ccccc21)NC(=O)NCc1ccccc1 | i | -6.9 | 0.6 | -4.2 | 3.0
CC(/C=N/NC(=O)c1cc(-c2cccs2)[nH]n1)=C\c1ccccc1 | i | 11.4 | 20.3 | 10.6* | 6.9
O=C1C=C(c2ccc3[nH]ccc3c2)C[C@@H](c2ccc(Cl)cc2)C1 | i | 6.9 | 1.9 | 21.6* | 22.7
CCNC(=S)N(Cc1ccccc1)Cc1nc2ccccc2c(=O)[nH]1 | i | -2.2 | 2.0 | 10.0* | -2.3
COc1cc(NC(=O)c2ccco2)c(OC)cc1NC(=O)Nc1cccc(Cl)c1 | i | 16.7 | 2.4 | 22.0* | 10.7
CCOC(=O)C1(C(=O)O)NC(=O)CC1c1ccccc1 (stereo not given) | i | -2.5 | -0.4 | 12.1* | -5.2
CC(=O)Nc1cccc(-c2cc(C(C)=O)c3n(c2=O)CCC3)c1 | · | 1.7 | · | · | ·
